Data published in PubChem BioAssay (NCATS).
Inconclusive results are not listed. Activity calls are given as the source filed them. Unless noted, calls come from the whole dose curve; as a rule, active = well fitted curve in the direction sought with a large enough effect; inconclusive = small, poorly fitted or top-dose-only effect, or another doubt; inactive = no such curve, though single readings can be large; an effect the other way counts as inactive or inconclusive.

What was measured:
[1] = biological target: DNA repair nuclease/redox regulator APEX1 (Homo sapiens) (UniProt P27695); assay: qHTS Validation Assay for Inhibitors of the Human Apurinic/apyrimidinic Endonuclease 1 (APE1) (AID 1705;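 note: TAMRA fluorescence gain over two minutes as APE1 cuts a quenched THF abasic duplex; series mostly up to about 57 µM; % is set by controls: 0 for no effect and ±100 for the full control effect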)
DNA repair nuclease/redox regulator APEX1 (Homo sapiens), sequence (P27695 whole entry, looked up): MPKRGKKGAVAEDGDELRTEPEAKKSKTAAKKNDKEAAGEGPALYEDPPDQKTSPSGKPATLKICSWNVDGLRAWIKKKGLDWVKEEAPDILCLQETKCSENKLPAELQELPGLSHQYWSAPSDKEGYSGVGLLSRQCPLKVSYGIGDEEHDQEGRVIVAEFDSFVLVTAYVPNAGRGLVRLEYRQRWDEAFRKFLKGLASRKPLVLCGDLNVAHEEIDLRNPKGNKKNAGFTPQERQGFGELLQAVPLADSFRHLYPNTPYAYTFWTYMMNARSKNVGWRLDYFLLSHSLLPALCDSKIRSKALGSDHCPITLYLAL
Outline: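 qHTS, 1536-well. APE1 + cpd 15 min RT → 50 nM TAMRA/BHQ-2 THF-abasic dsDNA substrate → kinetic fluorescence, 3 reads/60 s; delta(read3−read1) = reaction progress. No-enzyme buffer = negative control.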

[2] = biological target: Endonuclease 4 (Escherichia coli (strain K12)) (UniProt P0A6C1); assay: Counterscreen for APE1 Inhibitors: qHTS Validation Assay for Inhibitors of Endonuclease IV (AID 1708); note: % is set by controls: 0 for no effect and ±100 for the full control effect
Outline: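 Concentration-response counterscreen run identically to the APE1 assay: 15 min room-temperature preincubation of 2 nM enzyme with compound, reaction started with 50 nM quenched abasic DNA, progress taken from kinetic fluorescence.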

[3] = qHTS for differential inhibitors of proliferation of Plasmodium falciparum line GB4 (AID 1816); settings: Potency: Plasmodium falciparum GB4 proliferation inhibition;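 note: parasite growth measured after 72 h incubation; 0% = vehicle DMSO and -100% = reference inhibitor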
[4] = qHTS for differential inhibitors of proliferation of Plasmodium falciparum line 3D7 (AID 1876);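 note: parasite growth measured after three days of culture; 0% = vehicle wells and -100% = reference inhibitor wells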
[5] = qHTS for differential inhibitors of proliferation of Plasmodium falciparum line D10 (AID 1877);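 note: parasites grown with compound for 72 h before DNA staining; plate controls were vehicle wells for no effect and reference inhibitor wells for full effect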
[6] = qHTS for differential inhibitors of proliferation of Plasmodium falciparum line W2 (AID 1883); settings: Potency: Plasmodium falciparum W2 proliferation inhibition;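 note: parasites grown with compound for 72 h before lysis and staining; 0% = vehicle wells and -100% = control inhibitor wells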
[7] = qHTS Assay for Modulators of Human Peripheral Myelin Protein 22 (PMP22) Expression/Activity (AID 1967; active = well fitted curve in the direction sought with a large enough effect in the signal ratio; the % refers to the signal ratio;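 note: 0% = untreated cells and 100% end not stated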)
Outline: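 Luminescence ratio of Pmp22 promoter-driven green luciferase to EF-alpha-driven red luciferase, in engineered mouse MSC80 Schwann cells, served as read-out. Compounds were incubated 24h; untreated cells defined 0% Activity; curves were classified by r2, magnitude and activity.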

[8] = biological target: ATP-dependent DNA helicase Q1 (Homo sapiens) (UniProt P46063); assay: qHTS Validation Assay for Inhibitors of RecQ-Like Dna Helicase 1 (RECQ1) (AID 2353);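 note: plate controls were DMSO vehicle for no effect and enzyme-free control for full effect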
ATP-dependent DNA helicase Q1 (Homo sapiens), sequence (P46063 whole entry, looked up): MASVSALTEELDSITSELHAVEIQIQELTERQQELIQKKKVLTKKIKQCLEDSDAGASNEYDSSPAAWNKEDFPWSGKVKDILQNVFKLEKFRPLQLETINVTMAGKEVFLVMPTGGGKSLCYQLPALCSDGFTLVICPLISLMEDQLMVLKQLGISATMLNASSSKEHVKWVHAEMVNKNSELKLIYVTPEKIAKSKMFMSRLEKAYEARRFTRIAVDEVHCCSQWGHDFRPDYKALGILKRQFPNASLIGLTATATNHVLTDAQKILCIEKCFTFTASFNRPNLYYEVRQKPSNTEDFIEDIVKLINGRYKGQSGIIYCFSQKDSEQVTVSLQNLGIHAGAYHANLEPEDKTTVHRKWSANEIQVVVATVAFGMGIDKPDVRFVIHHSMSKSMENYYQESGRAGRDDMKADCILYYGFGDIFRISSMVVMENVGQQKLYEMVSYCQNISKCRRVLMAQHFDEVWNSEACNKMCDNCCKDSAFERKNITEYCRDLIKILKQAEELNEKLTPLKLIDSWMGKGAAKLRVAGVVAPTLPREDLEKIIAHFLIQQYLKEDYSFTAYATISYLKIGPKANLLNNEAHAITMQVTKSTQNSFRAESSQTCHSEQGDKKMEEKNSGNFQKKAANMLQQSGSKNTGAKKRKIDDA
Outline: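 50 nM RECQ1T1 preincubated 15 min with compound in Tris pH 8.0 buffer with MgCl2, DTT, Tween-20 and 2.5 ug/ml poly(dI-dC); started with 200 nM TAMRA/BHQ-2 forked duplex and 2 mM ATP. Unwinding read as fluorescence (525/598 nm), two reads 2 h apart.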

[9] = Validation screen for inhibitors of Lassa infection (AID 463096; calls by dose curve; note: potency is the fitted concentration of half-maximal effect)
[10] = Quantitative high throughput screen for delayed death inhibitors of the malarial parasite plastid, 96 hour incubation (AID 488745); note: series mostly up to about 29 µM; % is set by controls: 0 for no effect and ±100 for the full control effect; nearly all actives have a fitted effect of over 70% in size
Outline: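 Luciferase-expressing P. falciparum in erythrocytes (2% hematocrit, 0.1% parasitemia) incubated with compound for 96 h at 37 C, 5% CO2, in RPMI 1640 with 0.5% Albumax. Growth inhibition read as decreased luminescence.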

[11] = biological target: M-phase phosphoprotein 8 (Homo sapiens) (UniProt Q99549); assay: qHTS Validation Assay for Inhibitors for MPP8 Chromodomain Interactions with Methylated Histone Tails (AID 488949);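 note: 50 nM MPP8 with 50 nM peptide preformed then compounds added for 30 min; AlphaScreen signal from MPP8 chromodomain bound to biotinylated H3K9me3 peptide; top concentration of the series differs between compounds; % is set by controls: 0 for no effect and ±100 for the full control effect; nearly all actives have a fitted effect of over 55% in size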
M-phase phosphoprotein 8 (Homo sapiens), sequence (Q99549 whole entry, looked up): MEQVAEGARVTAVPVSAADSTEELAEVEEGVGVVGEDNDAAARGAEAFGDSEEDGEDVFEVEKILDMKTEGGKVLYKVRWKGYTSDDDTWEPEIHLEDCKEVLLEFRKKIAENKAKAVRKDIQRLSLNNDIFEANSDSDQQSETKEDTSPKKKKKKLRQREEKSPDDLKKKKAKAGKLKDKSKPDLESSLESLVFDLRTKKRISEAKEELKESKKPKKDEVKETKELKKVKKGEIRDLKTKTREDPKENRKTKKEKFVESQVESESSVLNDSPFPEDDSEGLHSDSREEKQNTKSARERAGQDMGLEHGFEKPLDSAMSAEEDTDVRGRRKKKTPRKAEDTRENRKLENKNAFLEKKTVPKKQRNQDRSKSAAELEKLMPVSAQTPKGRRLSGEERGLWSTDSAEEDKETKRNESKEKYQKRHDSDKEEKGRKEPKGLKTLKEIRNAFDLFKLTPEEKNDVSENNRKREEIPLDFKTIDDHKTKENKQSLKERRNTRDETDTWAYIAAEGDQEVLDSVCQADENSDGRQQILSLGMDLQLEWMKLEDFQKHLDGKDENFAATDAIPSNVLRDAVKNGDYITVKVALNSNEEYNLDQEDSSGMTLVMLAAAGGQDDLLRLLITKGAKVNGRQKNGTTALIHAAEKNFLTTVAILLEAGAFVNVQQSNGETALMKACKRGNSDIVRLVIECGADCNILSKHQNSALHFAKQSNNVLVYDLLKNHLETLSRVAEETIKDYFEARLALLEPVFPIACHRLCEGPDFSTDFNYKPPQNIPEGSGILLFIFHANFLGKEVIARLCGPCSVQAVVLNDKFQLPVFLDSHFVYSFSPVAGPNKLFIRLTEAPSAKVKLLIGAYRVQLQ
Outline: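 50 nM MPP8 + 50 nM b-H3K9me3 peptide, PBS pH 7.4/0.01% Tween-20, 30 min RT; + cpd 30 min RT; + AlphaScreen donor/Ni-chelate acceptor beads 10 ug/mL final, 30 min dark; luminescence read.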

[12] = biological target: Transient receptor potential cation channel subfamily V member 1 (Homo sapiens) (UniProt Q8NER1); assay: HTS Assay for Compounds that Act as Enhancers of the Vanilloid Receptor 1 (AID 488979); note: 0% is about no effect
Transient receptor potential cation channel subfamily V member 1 (Homo sapiens), sequence (Q8NER1 whole entry, looked up): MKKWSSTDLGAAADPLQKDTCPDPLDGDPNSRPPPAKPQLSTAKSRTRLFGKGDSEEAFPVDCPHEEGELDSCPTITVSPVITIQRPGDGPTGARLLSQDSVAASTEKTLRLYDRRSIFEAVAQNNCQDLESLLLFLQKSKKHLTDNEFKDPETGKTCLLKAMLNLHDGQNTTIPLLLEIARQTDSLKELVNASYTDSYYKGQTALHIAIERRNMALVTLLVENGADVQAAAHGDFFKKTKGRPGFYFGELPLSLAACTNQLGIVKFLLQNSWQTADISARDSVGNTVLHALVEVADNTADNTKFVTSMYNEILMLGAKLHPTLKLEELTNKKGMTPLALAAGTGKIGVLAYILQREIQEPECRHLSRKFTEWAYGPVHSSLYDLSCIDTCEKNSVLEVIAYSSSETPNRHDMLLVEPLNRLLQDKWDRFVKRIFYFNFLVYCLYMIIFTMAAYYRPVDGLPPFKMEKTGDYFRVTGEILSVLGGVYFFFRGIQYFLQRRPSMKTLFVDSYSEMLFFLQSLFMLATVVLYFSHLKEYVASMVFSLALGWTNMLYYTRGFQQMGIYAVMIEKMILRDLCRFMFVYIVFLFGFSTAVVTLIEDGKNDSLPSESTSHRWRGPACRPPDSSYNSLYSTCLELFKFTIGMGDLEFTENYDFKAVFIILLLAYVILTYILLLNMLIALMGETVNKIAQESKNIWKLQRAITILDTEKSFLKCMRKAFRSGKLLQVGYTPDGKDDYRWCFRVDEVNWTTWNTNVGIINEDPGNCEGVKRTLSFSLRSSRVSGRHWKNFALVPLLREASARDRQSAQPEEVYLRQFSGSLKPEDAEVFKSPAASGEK
Outline: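 TRPV1-expressing cells loaded with Fluo-8 calcium dye; compounds added and calcium influx read kinetically for 3 min (agonist phase), then capsaicin at EC20 added and read 2 min more for enhancement. Fluorescence ex 480/em 520 nm.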

[13] = biological target: Thyrotropin receptor (Homo sapiens) (UniProt P16473); assay: qHTS Assay for Antagonists of the Thyroid Stimulating Hormone Receptor (AID 488980); note: series mostly up to about 58 µM; 0% is about no effect
Thyrotropin receptor (Homo sapiens), sequence (P16473 whole entry, looked up): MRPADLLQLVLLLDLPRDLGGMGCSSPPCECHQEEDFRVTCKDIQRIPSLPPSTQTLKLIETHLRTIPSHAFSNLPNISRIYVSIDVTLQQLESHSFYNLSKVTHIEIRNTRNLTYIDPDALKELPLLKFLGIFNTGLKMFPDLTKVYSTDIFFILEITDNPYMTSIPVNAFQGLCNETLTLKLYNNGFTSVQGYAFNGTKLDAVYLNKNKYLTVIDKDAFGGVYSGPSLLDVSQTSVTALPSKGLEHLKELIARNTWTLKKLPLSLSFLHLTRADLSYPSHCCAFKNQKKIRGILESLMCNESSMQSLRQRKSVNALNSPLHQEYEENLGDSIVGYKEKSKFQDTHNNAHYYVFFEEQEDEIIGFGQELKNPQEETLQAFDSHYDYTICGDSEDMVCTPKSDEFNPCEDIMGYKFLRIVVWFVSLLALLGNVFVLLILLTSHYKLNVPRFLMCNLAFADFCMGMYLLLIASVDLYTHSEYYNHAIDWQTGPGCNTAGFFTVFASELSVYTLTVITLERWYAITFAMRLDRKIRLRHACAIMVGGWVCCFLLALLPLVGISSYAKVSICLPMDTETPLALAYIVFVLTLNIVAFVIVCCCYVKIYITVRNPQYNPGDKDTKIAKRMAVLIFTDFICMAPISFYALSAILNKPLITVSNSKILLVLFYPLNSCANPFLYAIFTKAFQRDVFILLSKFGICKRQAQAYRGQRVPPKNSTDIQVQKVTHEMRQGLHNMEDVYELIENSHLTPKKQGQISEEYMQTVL
Outline: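 Readout is cAMP by HTRF competition between cellular cAMP and cAMP-d2 for a cryptate-labelled antibody. Antagonism was assessed in TSHR-transfected HEK293 cells stimulated with 4 nM TSH (EC80, final) in the presence of RO 20-1724.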

[14] = biological target: Thyrotropin-releasing hormone receptor (Homo sapiens) (UniProt P34981); assay: qHTS for Small Molecule Agonists and Allosteric Enhancers of Human TRH Receptor: Validation Screen for Agonists (AID 493127;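 active = calcium activation more than 3 SD above the typical response in the agonist read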; note: 0% is about no effect); settings: TRH receptor agonist cell assay; at 2 µM; active compounds read high
Thyrotropin-releasing hormone receptor (Homo sapiens), sequence (P34981 whole entry, looked up): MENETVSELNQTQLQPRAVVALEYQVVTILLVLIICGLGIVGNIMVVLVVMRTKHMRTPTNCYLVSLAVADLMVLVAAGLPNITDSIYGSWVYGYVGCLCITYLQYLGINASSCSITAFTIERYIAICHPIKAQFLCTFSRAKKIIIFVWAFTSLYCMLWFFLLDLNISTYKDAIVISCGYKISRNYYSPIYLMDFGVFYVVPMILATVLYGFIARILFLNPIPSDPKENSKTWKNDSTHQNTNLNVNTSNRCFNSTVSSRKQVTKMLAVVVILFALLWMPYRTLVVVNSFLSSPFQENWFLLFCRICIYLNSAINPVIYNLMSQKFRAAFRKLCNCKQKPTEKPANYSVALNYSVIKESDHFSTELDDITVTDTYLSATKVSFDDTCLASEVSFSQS
Outline: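 TRHR cells loaded with fluo-8 calcium dye; FDSS kinetic fluorescence (Ex 480/Em 530) read at 1 s/cycle after 23 nL compound addition. Agonist-mode calcium response recorded before the 10 nM TRH (EC20) addition.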

[15] = biological target: Galactokinase (Homo sapiens) (UniProt P51570); assay: qHTS Validation Assay for Inhibitors of Human Galactokinase (GALK) (AID 493189); note: 0% is about no effect
Galactokinase (Homo sapiens), sequence (P51570 whole entry, looked up): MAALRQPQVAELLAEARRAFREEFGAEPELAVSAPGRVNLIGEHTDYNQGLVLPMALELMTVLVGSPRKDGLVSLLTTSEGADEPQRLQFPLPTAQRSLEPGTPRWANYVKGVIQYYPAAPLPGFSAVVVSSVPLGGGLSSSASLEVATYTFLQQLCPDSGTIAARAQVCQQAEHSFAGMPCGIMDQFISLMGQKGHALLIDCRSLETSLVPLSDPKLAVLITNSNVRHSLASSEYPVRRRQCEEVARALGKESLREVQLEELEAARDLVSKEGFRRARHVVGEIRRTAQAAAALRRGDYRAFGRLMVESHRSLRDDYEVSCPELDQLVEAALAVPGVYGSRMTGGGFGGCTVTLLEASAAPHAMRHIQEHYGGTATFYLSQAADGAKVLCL
Outline: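 5 nM GALK / 100 uM galactose / 35 uM ATP, 20 mM HEPES pH8.0, 5 mM MgCl2, 60 mM NaCl, 1 mM DTT, 0.01% BSA (final). RT 1 h; Kinase-Glo Plus luminescence.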

[16] = Validation screen for small molecules that induce DNA re-replication in SW480 colon adenocarcinoma cells (AID 504364); note: 0% is about no effect
Outline: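 SW480 cells (250/well) exposed 48 h at 37 C, 5% CO2, then Hoechst-stained 40 min. Nuclear DNA content imaged by fluorescence scanning (405 nm excitation, 500-530 nm emission); re-replication scored as increased nuclei with elevated intensity.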

[17] = biological target: Voltage-gated inwardly rectifying potassium channel KCNH2 (Homo sapiens) (UniProt Q12809); assay: qHTS Assay for Small Molecule Inhibitors of the Human hERG Channel Activity (AID 588834);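 note: top concentration of the series differs between compounds; % is set by controls: 0 for no effect and ±100 for the full control effect; lower thallium flux fluorescence means stronger hERG block; nearly all actives have a fitted effect of over 50% in size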
Outline: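 hERG-BacMam U2OS, 2000 cells/well; 0.7X FluxOR loading 1 hr RT dark; cpd ~10 min 37 °C; stim buffer; FDSS fluorescence 2 min @ 1 s; AC50 Hill fit.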

C[C@@H]1O[C@@H](O[C@H]2C[C@@H](O)[C@]3(CO)[C@H]4[C@H](O)C[C@]5(C)[C@@H]([C@@H]6COC(=O)C6)CC[C@]5(O)[C@@H]4CC[C@]3(O)C2)[C@H](O)[C@H](O)[C@H]1O
active: Potency [9] 1580 nM
inactive: Potency [1] | Potency [2] | Potency [3] | Potency [4] | Potency [5] | Potency [6] | outcome [7] | outcome [8] | Potency [10] | Potency [11] | outcome [12] | outcome [13] | activation [14] 1.38% | outcome [15] | outcome [16] | Potency [17]
